Where “and” joins values, the source holds several entries; their conditions need not be identical. Identical values can stand only once. Hit rate of the full screen: of about 260,000 compounds, about 1,500 (0.58%) were called active. Inconclusive results (about 5%) are left out. Not all results are given here. Potency and affinity values are given separately. A number with no mark means an inactive call.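 How the source made its calls: active means inhibition above a set limit at one or more doses, reproduced on every date tested; inconclusive means results disagree between test dates, or hit never tested in dose response; inactive means the rest.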
These compounds were tested against Virion infectivity factor (Human immunodeficiency virus type 1 group M subtype B (isolate BH10)) + Virion infectivity factor (Human immunodeficiency virus type 1 group M subtype B (isolate BRU/LAI)) + Virion infectivity factor (Human immunodeficiency virus type 1 group M subtype B (isolate PCV12)) + Virion infectivity factor (Human immunodeficiency virus type 1 group M subtype B (isolate HXB2)) + DNA dC->dU-editing enzyme APOBEC-3G (Homo sapiens) (UniProt P69720+P69721+P69722+P69723+Q9HC16) (assay: inhibitors of Vif binding to APOBEC3G peptide, primary screen, biochemical, TR-FRET, GST-Vif 1-94, biotin-A3G peptide, dose response retest (AID 1117319;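 further: Vif residues 1-94 fused to GST binding biotinylated APOBEC3G peptide 110-148; 0% = full assay without inhibitor and 100% = GST in place of GST-Vif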)). Conditions: stronger effect = higher value.

Question: For `CC(=O)Nc1ccc(NC(=O)CN2CCN(c3ccccn3)CC2)cc1`, which inhibition is on record?
Answer: -2.22%

Question: How did the inhibition turn out when `Cn1nc(C(=O)Nc2ccccc2N2CCCC2)c2ccccc2c1=O` was run?
Answer: 1.83%

Question: Which inhibition does the source give for `O=c1nc2s/c(=C\c3ccco3)c(=O)n2nc1Cc1ccc(F)cc1` here?
Answer: 23.6% and -1.42%

Question: With `COc1cccc(/C=c2\sc3nc(-c4cccs4)nn3c2=O)c1OC` as the compound, how does the inhibition read?
Answer: 21.5%

Question: With `COc1ccc(OC)c(/C=c2\sc3nc(-c4cccs4)nn3c2=O)c1` as the compound, how does the inhibition read?
Answer: 10.3%

Question: `CCCOc1ccc(/C=c2\sc3nc(-c4ccco4)nn3c2=O)cc1OCC` was tested. Which inhibition did it give?
Answer: 8.17%

Question: For `Cc1ccc(/C=c2\sc3nc(-c4cccnc4)nn3c2=O)cc1`, which inhibition is on record?
Answer: 8.43%

Question: `COc1ccccc1/C=c1\sc2nc(-c3ccco3)nn2c1=O` was tested. Which inhibition did it give?
Answer: 31.4%

Question: Which inhibition does the source give for `COc1ccccc1/C=C/C=c1\sc2nc(=O)c(Cc3ccccc3)nn2c1=O` here?
Answer: 26.2%

Question: With `CCCOc1ccc(/C=c2\sc3ncnn3c2=O)cc1` as the compound, how does the inhibition read?
Answer: 3.82%

Question: Which inhibition does the source give for `COc1ccc(/C=C2\S/C(=N/S(=O)(=O)c3cccs3)NC2=O)cc1` here?
Answer: 7.65%

Question: How did the inhibition turn out when `CCCNC(=O)CN1C(=O)NC(CCc2ccccc2)C1=O` (centres undefined) was run?
Answer: -6.24%

Question: For `NC(=O)c1cc(S(=O)(=O)NCCCc2ccccc2)cs1`, which inhibition is on record?
Answer: 3.6%

Question: For `COc1ccc(Nc2nc(C)cc(=O)[nH]2)c(OC)c1`, which inhibition is on record?
Answer: 10.4%

Question: `CCOC(=O)C1=C(N)OC2=C(C(=O)CCC2)C1c1cccs1` (centres undefined) was tested. Which inhibition did it give?
Answer: 1.36%

Question: For `COC(=O)C1=C(N)OC2=C(C(=O)CC(C)(C)C2)C1c1cccs1` (centres undefined), which inhibition is on record?
Answer: 12.5%

Question: Which inhibition does the source give for `COc1cc(/C=N/N=C(/C(=O)c2ccccc2)c2ccccc2)cc(OC)c1O` here?
Answer: 1.68%

Question: How did the inhibition turn out when `Oc1ccccc1C=NNC(=S)NN=Cc1ccccc1O` was run?
Answer: -0.1%

Question: How did the inhibition turn out when `Oc1ccccc1/C=N/Nc1ccccc1` was run?
Answer: 3.4%

Question: Which inhibition does the source give for `O=C(C(=NNc1ccccc1)c1ccccc1)c1ccccc1` here?
Answer: -6.13%

Question: How did the inhibition turn out when `O=C1C=CC(=O)N1CCCCCCCCCCN1C(=O)C=CC1=O` was run?
Answer: -0.57%

Question: For `O=S(=O)(NC1CCCC1)c1ccc(F)cc1F`, which inhibition is on record?
Answer: 21.1%

Question: Which inhibition does the source give for `COc1ccc(C(=O)NC(C)c2nnc(SCC(=O)Nc3nc(C)cs3)n2C)cc1` (centres undefined) here?
Answer: 5.71%

Question: With `COc1cc(NS(=O)(=O)c2ccc(NC(=O)/C=C/c3ccc([N+](=O)[O-])cc3)cc2)ncn1` as the compound, how does the inhibition read?
Answer: 7.89%

Question: Which inhibition does the source give for `CN1C(=O)/C(=C/c2ccco2)SC1=Nc1ccc(N2CCOCC2)cc1` here?
Answer: 25%

Question: With `CN1C(=O)CSC1=Nc1cccc(C(=O)O)c1` as the compound, how does the inhibition read?
Answer: -5.13%

Question: For `CCCCn1c(N)c(N(CCC(C)C)C(=O)CSc2nnc(C)s2)c(=O)[nH]c1=O`, which inhibition is on record?
Answer: 2.42%

Question: `CC(=O)c1ccc(N2CCN(c3ccc(C(N)=O)cc3[N+](=O)[O-])CC2)cc1` was tested. Which inhibition did it give?
Answer: 15.8%

Question: How did the inhibition turn out when `COc1ccc(N2CCN(c3ccc(C(N)=O)cc3[N+](=O)[O-])CC2)cc1` was run?
Answer: -3.87%

Question: How did the inhibition turn out when `O=C(OCc1ccco1)c1cccnc1` was run?
Answer: -2.16%

Question: For `Cc1ccc(Cc2c(-c3ccccc3)nc3cc(C)ccn23)cc1`, which inhibition is on record?
Answer: -4.74%

Question: For `CCC(=O)Nc1nnc(Sc2ccc(N(C)C)cc2)s1`, which inhibition is on record?
Answer: 2.99%

Question: With `CCCC(=O)Nc1nnc(Sc2ccc(N(C)C)cc2)s1` as the compound, how does the inhibition read?
Answer: 2.88%

Question: With `COCCSc1nnc(NC(=O)COC)s1` as the compound, how does the inhibition read?
Answer: -0.26%

Question: With `O=C1c2cccnc2C(Nc2ccccc2Br)N1Cc1ccco1` (centres undefined) as the compound, how does the inhibition read?
Answer: 9.8%

Question: How did the inhibition turn out when `O=C1c2cccnc2C(Nc2cccc(F)c2)N1Cc1ccco1` (centres undefined) was run?
Answer: -1.27%

Question: For `Cc1cc(C(=O)COC(=O)c2ccc[nH]c2=O)c(C)n1C1CC1`, which inhibition is on record?
Answer: 13%

Question: Which inhibition does the source give for `NC(=S)NNC(=O)c1cc(C(F)(F)F)cc(C(F)(F)F)c1` here?
Answer: 1.55%

Question: `Cc1ccc2[nH]cc(S(=O)(=O)c3ccc(C(C)C)cc3)c(=O)c2c1` was tested. Which inhibition did it give?
Answer: -10.1%

Question: How did the inhibition turn out when `CN(Cc1ccno1)C(=O)CC1C(=O)NCCN1CC(c1ccccc1)c1ccccc1` (centres undefined) was run?
Answer: -5.42%

Question: For `Cc1ccc(NCN2C(=O)C3C4C=CC(C4)C3C2=O)cc1` (centres undefined), which inhibition is on record?
Answer: 6.77%

Question: How did the inhibition turn out when `O=C1C2C3C=CC(C3)C2C(=O)N1CNc1ccccc1` (centres undefined) was run?
Answer: 2.49%

Question: Which inhibition does the source give for `Cc1ccc(NC(=O)CSc2nc(C)c(C)c(C)n2)c([N+](=O)[O-])c1` here?
Answer: -0.85%

Question: Which inhibition does the source give for `CCOC(=O)C1=C(C)N=C(/N=C/N(C)C)SC1c1ccccc1` (centres undefined) here?
Answer: 18.8%

Question: Which inhibition does the source give for `COc1ccccc1NC(=O)Cn1c(CCC(=O)O)ccc1-c1ccccc1` here?
Answer: -8.03%

Question: `O=C(O)CCc1ccc(-c2ccccc2)n1CC(=O)O` was tested. Which inhibition did it give?
Answer: 6.57%

Question: For `O=S(=O)(Nc1ccc2c(c1)OCCO2)c1ccc2oc3ccccc3c2c1`, which inhibition is on record?
Answer: -4.26%

Question: How did the inhibition turn out when `Cc1ccc(C(=O)Nn2c(O)c(C=C3N=c4ccccc4=N3)sc2=S)cc1` was run?
Answer: 0.29%

Question: With `O=C(CCNC(=O)N1CC(=O)Nc2ccccc21)NCc1ccccc1Cl` as the compound, how does the inhibition read?
Answer: 2.33%

Question: `COCCN1CC(C(=O)NCc2ncccc2C)CCC1=O` (centres undefined) was tested. Which inhibition did it give?
Answer: 0.7%

Question: `O=c1oc2ccc([N+](=O)[O-])cc2c(N2CCOCC2)c1[N+](=O)[O-]` was tested. Which inhibition did it give?
Answer: -2.71%

Question: `COC(=O)Cc1cc(=O)n(-c2ccccc2)[nH]1` was tested. Which inhibition did it give?
Answer: 20.8%

Question: With `COc1ccc(-c2cc(=O)n(-c3nc4ccccc4[nH]3)[nH]2)cc1` as the compound, how does the inhibition read?
Answer: 10.5%

Question: Which inhibition does the source give for `COCCSc1nc2c(c(=O)[nH]c(=O)n2C)n1CCC(C)C` here?
Answer: 2.86%

Question: How did the inhibition turn out when `Cc1ccc(N(CCO)C(=S)Nc2ccccc2)cc1` was run?
Answer: 1.36%

Question: For `O=C(c1cc(-c2ccccc2)nn1-c1ccccc1)N1CCN(S(=O)(=O)c2ccc(F)cc2)CC1`, which inhibition is on record?
Answer: -4.9%

Question: Which inhibition does the source give for `CCOC(=O)c1c(C)oc2c1c(C=NCCO)c(O)c1ccccc12` here?
Answer: 14.7%

Question: With `CCOC(=O)c1c(C)oc2c1c(C=NCC1CCCO1)c(O)c1ccccc12` (centres undefined) as the compound, how does the inhibition read?
Answer: 25.6%

Question: With `CNS(=O)(=O)c1cccc(C(=O)OCC(=O)c2ccc3[nH]c(=O)[nH]c3c2)c1` as the compound, how does the inhibition read?
Answer: 4.94%

Question: Which inhibition does the source give for `COc1ccccc1NC(=S)NC(NC(C)=O)C(Cl)(Cl)Cl` (centres undefined) here?
Answer: -2.68%

Question: With `O=C(CCC(=O)N1CCN(c2ccccc2F)CC1)c1ccc(F)cc1` as the compound, how does the inhibition read?
Answer: 0.58%

Question: `Cc1cccn2c(=O)nc(SCC(=O)N3CCCCC3)nc12` was tested. Which inhibition did it give?
Answer: -0.7%

Question: How did the inhibition turn out when `Cc1cc(=O)n2nc(-c3ccc(C(F)(F)F)cc3)sc2n1` was run?
Answer: 0.75%

Question: `CCOc1ccc(/C=C/C(=O)Nc2ccc(N3CCOCC3)cc2)cc1` was tested. Which inhibition did it give?
Answer: 3.96%

Question: Which inhibition does the source give for `CCN(CC)S(=O)(=O)c1ccc(/C=C/C(=O)Nc2ccccc2N2CCOCC2)cc1` here?
Answer: 28.5%

Question: Which inhibition does the source give for `CCNC(=O)COC(=O)c1ccc(S(=O)(=O)N2CCCCCC2)cc1` here?
Answer: -4.99%

Question: With `CC(C)Cc1cc(C(=O)N2CCC(N3CCC(C(=O)N4CCOCC4)CC3)CC2)n[nH]1` as the compound, how does the inhibition read?
Answer: 12.3%

Question: With `CCCCN(C)C(=O)c1nc2ccccn2c1CN1CCN(c2ccccn2)CC1` as the compound, how does the inhibition read?
Answer: -11.9%

Question: For `COCCn1nnnc1C(c1cc2cc(C)ccc2[nH]c1=O)N1CCc2ccccc21` (centres undefined), which inhibition is on record?
Answer: 17%

Question: Which inhibition does the source give for `Cc1cc(NC(=O)CSc2nnc(Cc3cccn3C)n2CCc2ccccc2)no1` here?
Answer: 24.2%

Question: With `CC1(C)Cc2cccc(OCC(=O)OCc3nnc(-c4ccccc4)o3)c2O1` as the compound, how does the inhibition read?
Answer: -2.78%

Question: For `C/C(=N\NC(=O)Cc1cccn1C)c1ccco1`, which inhibition is on record?
Answer: 20.2%

Question: For `CC(/C=N/NC(=O)Cc1cccs1)=C\c1ccco1`, which inhibition is on record?
Answer: 12.2%

Question: Which inhibition does the source give for `CC(=O)Nc1ccc2c(c1)nc(C)n2-c1ccccc1` here?
Answer: -9.18%

Question: How did the inhibition turn out when `O=C1C[C@@H](c2ccc(O)cc2)Oc2cc(O)cc(O)c21` was run?
Answer: 2.93%

Question: For `O=C1CC(c2ccc(O)cc2)Oc2cc(O)cc(O)c21` (centres undefined), which inhibition is on record?
Answer: 10.3%

Question: For `Cc1n[nH]c(C)c1S(=O)(=O)N(C)Cc1ccco1`, which inhibition is on record?
Answer: 0%

Question: Which inhibition does the source give for `Cc1noc(C)c1COc1ccc(C(=O)OCC(=O)N2CC(=O)Nc3ccccc32)cc1` here?
Answer: 2.4%

Question: How did the inhibition turn out when `CCC(=O)c1ccc(OCC(=O)OCC(=O)N2c3ccccc3NC(=O)C2(C)C)cc1` was run?
Answer: 0.69%

Question: Which inhibition does the source give for `CS(=O)(=O)N(CC(=O)N1CCCCCC1)c1ccc2c(c1)OCCO2` here?
Answer: 0.11%

Question: `CCC(=O)Nc1nc2ccc([N+](=O)[O-])cc2s1` was tested. Which inhibition did it give?
Answer: 1.71%

Question: How did the inhibition turn out when `COc1ccc(C)cc1NC(=O)NCc1ccc(F)cc1` was run?
Answer: 7.92%

Question: Which inhibition does the source give for `COc1ccc(OC)c(NC(=O)NCc2cccnc2)c1` here?
Answer: -1.39%

Question: How did the inhibition turn out when `O=C(CCNC(=O)c1ccc(Cl)cc1)NCc1ccccc1Cl` was run?
Answer: -1.5%

Question: How did the inhibition turn out when `COc1cccc(-c2c3c([nH]c(=O)c2C#N)CCc2cc(OC)ccc2-3)c1` was run?
Answer: -2.14%

Question: With `CCCCN1CC(COCc2ccccc2)Oc2cc(Br)ccc2S1(=O)=O` (centres undefined) as the compound, how does the inhibition read?
Answer: -3.27%

Question: With `CCC(C(=O)OCC(=O)Nc1ccc(F)cc1)c1ccccc1` (centres undefined) as the compound, how does the inhibition read?
Answer: 11.7%

Question: For `CCC(C(=O)OCC(=O)Nc1ccc(C(N)=O)cc1)c1ccccc1` (centres undefined), which inhibition is on record?
Answer: -11.4%

Question: For `CCSc1nnc(NC(=O)[C@@H](NC(=O)c2ccccc2F)C(C)C)s1`, which inhibition is on record?
Answer: -8.51%

Question: `Cc1cc(Cl)c2c(c1)[C@]1(C(=O)N2)[C@@H]2C(=O)N(Cc3ccccc3)C(=O)[C@@H]2[C@@H]2CCCN21` was tested. Which inhibition did it give?
Answer: 28.3%

Question: How did the inhibition turn out when `Cc1c(Cl)ccc2c1NC(=O)[C@]21[C@@H]2C(=O)N(Cc3ccccc3)C(=O)[C@@H]2[C@@H]2CCCN21` was run?
Answer: 2.38%

Question: Which inhibition does the source give for `O=C(Cc1n[nH]c(=O)c2ccccc12)OCC(=O)c1ccc(F)c(F)c1` here?
Answer: -13.4%

Question: `Cc1cc(NC(=O)Nc2ccc(F)cc2F)n(C)n1` was tested. Which inhibition did it give?
Answer: -0.16%

Question: How did the inhibition turn out when `C#CCN(C[C@H]1[C@H](OC(=O)Nc2c(C)noc2C)[C@H](OC(=O)Nc2c(C)noc2C)C[C@@H](C(=O)OC)[C@H]1C(=O)OC)S(=O)(=O)c1ccc(C)cc1` was run?
Answer: 1.23%
